# Measured values as given in the supplement of paper PMC10646978.
# ± gives the standard deviation.
# Key:
# Conditions in all cases: modulator concentration 10 µM
# [1] = tested on: RAW-Dual (murine macrophage reporter line); assay: NF-kB reporter (SEAP) activity fold change vs agonist alone; higher = enhanced NF-kB activity
# How it was run: (§1)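 In 384-well plates holding 50 000 RAW-Dual murine macrophage reporter cells per well, compound at 10 μM final was pre-incubated for 1 hour at 37 °C, after which a PRR agonist was added overnight. Supernatant SEAP read with QUANTI-Blue at 620 nm absorbance reported NF-κB, and Lucia luciferase read with QUANTI-Luc luminescence reported IRF. Fold change values come from dividing each reporter signal by the mean of agonist-only control wells on the same plate, averaged over replicate plates with propagated errors.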
# [2] = tested on: RAW-Dual (murine macrophage reporter line); assay: IRF reporter (Lucia luciferase) activity fold change vs agonist alone; higher = enhanced IRF activity
# How it was run: as §1
# [3] = tested on: RAW-Dual (murine macrophage reporter line); assay: viability score (confluency relative to resting cells, overnight) (fraction); higher = more viable, active = viable (0.7 or more)
# How it was run: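 Confluency was the readout: RAW-Dual macrophages were imaged with IncuCyte after an overnight exposure to compound at 10 μM final. IncuCyte software produced two masks over all imaged wells. The viability score expresses confluency against resting cells, and both masks had to exceed 70% of resting cells for a compound to meet the cutoff.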
# [4] = agonist: CpG ODN 1826 0.5 ug/mL
SMILES,"NF-kB reporter [1, 4]",NF-kB reporter ([1]; agonist: LPS 0.1 ug/mL),NF-kB reporter ([1]; agonist: MPLA […]),IRF reporter ([2]; agonist: 3'3'-cGAMP 10 ug/mL),IRF reporter ([2]; agonist: LPS 0.1 ug/mL),IRF reporter ([2]; agonist: MPLA […]),viability score [3]
N[C@H]1CONC1=O,1.08 ± 0.13,1.06 ± 0.057,1.03 ± 0.074,1.02 ± 0.1,0.957 ± 0.039,0.949 ± 0.1,1.01 (active)
COc1ccc(N(CC(=O)Nc2ccc3ccccc3c2)S(C)(=O)=O)cc1OC,0.921 ± 0.074,1.06 ± 0.06,0.883 ± 0.054,0.907 ± 0.025,1.43 ± 0.18,1.06 ± 0.14,1.01 (active)
C[C@H](Oc1cc(-c2cnn(C3CCNCC3)c2)cnc1N)c1c(Cl)ccc(F)c1Cl,0.85 ± 0.069,0.896 ± 0.11,0.942 ± 0.08,1.03 ± 0.047,1.1 ± 0.23,1.17 ± 0.38,0.998 (active)
CC(C)NCC(O)COc1cccc2ccccc12.Cl (configuration not stated),0.858 ± 0.12,1.05 ± 0.13,1.03 ± 0.06,0.66 ± 0.051,1.21 ± 0.22,1.12 ± 0.29,0.984 (active)
Cn1cnc2c(F)c(Nc3ccc(Br)cc3F)c(C(=O)NOCCO)cc21,0.822 ± 0.071,0.65 ± 0.052,0.666 ± 0.04,0.777 ± 0.045,1.17 ± 0.23,1.35 ± 0.45,0.248 (inactive)
CCOc1cc2ncc(C#N)c(Nc3ccc(OCc4ccccn4)c(Cl)c3)c2cc1NC(=O)/C=C/CN(C)C,0.161 ± 0.007,0.781 ± 0.075,0.907 ± 0.092,0.694 ± 0.032,1.46 ± 0.26,1.56 ± 0.57,0.977 (active)
Cc1ccc(C2(O)C=CC(C)(C(Cl)(Cl)Cl)C=C2)cc1 (configuration not stated),0.687 ± 0.054,0.974 ± 0.063,1.02 ± 0.067,0.455 ± 0.093,0.989 ± 0.047,0.915 ± 0.14,1 (active)
O=C(O)CCCCCN1C(=O)c2ccccc2C1=O,0.968 ± 0.089,0.988 ± 0.074,1.04 ± 0.099,1.03 ± 0.034,1.35 ± 0.19,1.5 ± 0.23,1.03 (active)
CCN(CC)CCOC(=O)C(Cc1cccc2ccccc12)CC1CCCO1.O=C(O)C(=O)O (configuration not stated),0.672 ± 0.21,1.05 ± 0.061,0.998 ± 0.11,0.491 ± 0.026,1.12 ± 0.2,1.27 ± 0.13,0.977 (active)
Cc1oncc1C(=O)NCc1cc(C2CC2)n(C)n1,0.927 ± 0.087,0.954 ± 0.12,0.975 ± 0.065,0.946 ± 0.04,0.982 ± 0.072,0.921 ± 0.24,0.997 (active)
NC12CC3CC(CC(C3)C1)C2,1.19 ± 0.31,1.09 ± 0.066,1.01 ± 0.087,0.874 ± 0.061,1.13 ± 0.15,1.06 ± 0.2,0.999 (active)
COc1ccccc1-c1cc(-c2ccccc2)nc(SCC(N)=O)c1C#N,1.06 ± 0.17,0.918 ± 0.12,0.928 ± 0.073,0.596 ± 0.02,1.2 ± 0.18,1.41 ± 0.2,1 (active)
CC1COc2c(N3CCN(C)CC3)c(F)cc3c(=O)c(C(=O)O)cn1c23 (configuration not stated) [Prestw-237],1.46 ± 0.24,1.01 ± 0.12,1.12 ± 0.16,1.14 ± 0.033,0.8 ± 0.078,0.894 ± 0.15,0.983 (active)
CCCn1c(C(O)(c2ccccc2)c2ccccc2)nc2ccccc21,0.514 ± 0.034,1.07 ± 0.082,0.736 ± 0.05,1.3 ± 0.08,1.1 ± 0.086,1.04 ± 0.19,0.888 (active)
Cc1ccc(CN2CCN(N=Cc3c4ccccc4cc4ccccc34)CC2)cc1,0.75 ± 0.071,0.881 ± 0.044,1.12 ± 0.1,0.855 ± 0.048,1.37 ± 0.08,1.25 ± 0.13,0.998 (active)
O=C1C(CCC(O)c2ccc(F)cc2)C(c2ccc(O)cc2)N1c1ccc(F)cc1 (configuration not stated),1.09 ± 0.085,0.898 ± 0.16,1.04 ± 0.098,0.942 ± 0.034,1.16 ± 0.2,1.18 ± 0.25,1.01 (active)
Cc1nnsc1C(=O)Nc1ccccc1C(F)(F)F,1.1 ± 0.084,0.954 ± 0.077,1 ± 0.048,0.969 ± 0.039,0.993 ± 0.11,0.929 ± 0.15,1 (active)
Cl.NCc1ccc(S(N)(=O)=O)cc1,0.998 ± 0.097,0.965 ± 0.047,0.998 ± 0.078,0.964 ± 0.058,0.962 ± 0.038,0.928 ± 0.13,1 (active)
CCOc1ccc(CN(CCc2ccc3c(c2)OCO3)Cc2ccc3ccccc3c2)cc1,0.733 ± 0.083,0.954 ± 0.063,0.781 ± 0.053,0.197 ± 0.0058,1.54 ± 0.2,1.2 ± 0.16,0.989 (active)
COc1ccc(CCNC2CC(=O)N(C)C2=O)cc1OC (configuration not stated),1.08 ± 0.061,1.03 ± 0.11,0.994 ± 0.046,0.944 ± 0.07,0.998 ± 0.091,0.895 ± 0.15,0.997 (active)
CC1=NN(C(=O)CCCc2ccccc2)C(O)(c2ccc(Cl)cc2)C1 (configuration not stated),0.923 ± 0.1,1 ± 0.13,1.02 ± 0.049,0.899 ± 0.2,1.1 ± 0.065,1.13 ± 0.15,0.999 (active)
CCc1ccc(OCCSc2nc3ccccc3n2CCO)cc1,0.776 ± 0.075,1.08 ± 0.07,0.927 ± 0.073,0.986 ± 0.03,1.33 ± 0.15,1.13 ± 0.09,1.01 (active)
O=C(c1ccco1)c1nc2c(n1O)CCCCC2,1.12 ± 0.073,0.995 ± 0.089,1.03 ± 0.028,0.998 ± 0.07,0.971 ± 0.078,1.03 ± 0.1,1 (active)
COC(=O)[C@]12CCC(C)(C)C[C@H]1[C@H]1C(=O)C=C3[C@@]4(C)C=C(C#N)C(=O)C(C)(C)[C@@H]4CC[C@@]3(C)[C@]1(C)CC2,0.0752 ± 0.0037,0.294 ± 0.025,0.937 ± 0.086,0.0972 ± 0.012,0.571 ± 0.071,0.585 ± 0.14,0.246 (inactive)
Cn1c(=O)c2c(ncn2CC2OCCO2)n(C)c1=O,0.89 ± 0.12,0.921 ± 0.067,0.99 ± 0.057,0.919 ± 0.084,0.904 ± 0.11,0.845 ± 0.17,1 (active)
O=C1c2ccccc2C(=O)C1c1ccccn1,0.912 ± 0.069,1.08 ± 0.087,0.993 ± 0.021,0.897 ± 0.055,0.976 ± 0.075,0.95 ± 0.091,0.987 (active)
